Counter-ions that a name gives are not always drawn. In all, about 1,500 compounds were measured (“Excess HSA synergy score (sum over dose matrix of excess over highest single agent)”: median about 43, lowest 2% from about -900 on). Shown is part of a subset that was picked to be rich in the lowest values.
System: PEO-1
Assay: Excess HSA synergy score (sum over dose matrix of excess over highest single agent) (score (summed % response)); higher = less synergy / more antagonism (negative = synergy)
Details: 72 h, read-out: viability/apoptosis luminescence (CellTiter-Glo or Caspase3-Glo / not stated per table)
[1] = matrix design: 6x6, 5-fold dilutions (primary screen)
[2] = matrix design: 10x10, 9-step dilutions (confirmatory)

| SMILES | Excess HSA synergy score [1] | Excess HSA synergy score [2] |
| --- | --- | --- |
| c1ccc(CNc2nc(NCc3ccccc3)c3ccccc3n2)cc1 + CC[C@H](NC(=O)[C@H](C)NC)C(=O)N1C[C@@H](O)C[C@H]1Cc1c(-c2[nH]c3cc(F)ccc3c2C[C@@H]2C[C@H](O)CN2C(=O)[C@H](CC)NC(=O)[C@H](C)NC)[nH]c2cc(F)ccc12 [Birinapant] | -180 |  |
| O=c1cc(-c2ccccc2)oc2cc(O)cc(O)c12 [5,7-Dihydroxyflavone] + CC[C@H](NC(=O)[C@H](C)NC)C(=O)N1C[C@@H](O)C[C@H]1Cc1c(-c2[nH]c3cc(F)ccc3c2C[C@@H]2C[C@H](O)CN2C(=O)[C@H](CC)NC(=O)[C@H](C)NC)[nH]c2cc(F)ccc12 [Birinapant] | -131 |  |
| CO[C@@H]1[C@H](N(C)C(=O)c2ccccc2)C[C@H]2O[C@]1(C)n1c3ccccc3c3c4c(c5c6ccccc6n2c5c31)C(=O)NC4=O [Stauprimide] + CC[C@H](NC(=O)[C@H](C)NC)C(=O)N1C[C@@H](O)C[C@H]1Cc1c(-c2[nH]c3cc(F)ccc3c2C[C@@H]2C[C@H](O)CN2C(=O)[C@H](CC)NC(=O)[C@H](C)NC)[nH]c2cc(F)ccc12 [Birinapant] | 168 |  |
| Cc1[nH]c(/C=C2\C(=O)Nc3ccc(S(=O)(=O)Cc4c(Cl)cccc4Cl)cc32)c(C)c1C(=O)N1CCC[C@@H]1CN1CCCC1 + CC[C@H](NC(=O)[C@H](C)NC)C(=O)N1C[C@@H](O)C[C@H]1Cc1c(-c2[nH]c3cc(F)ccc3c2C[C@@H]2C[C@H](O)CN2C(=O)[C@H](CC)NC(=O)[C@H](C)NC)[nH]c2cc(F)ccc12 [Birinapant] | -132 |  |
| COc1cc(-c2nn([C@H]3CC[C@H](N4CCN(C(C)=O)CC4)CC3)c3ncnc(N)c23)ccc1NC(=O)c1cc2ccccc2n1C + CC[C@H](NC(=O)[C@H](C)NC)C(=O)N1C[C@@H](O)C[C@H]1Cc1c(-c2[nH]c3cc(F)ccc3c2C[C@@H]2C[C@H](O)CN2C(=O)[C@H](CC)NC(=O)[C@H](C)NC)[nH]c2cc(F)ccc12 [Birinapant] | 112 |  |
| CS(=O)(=O)Oc1ccc2c(NC(N)=O)c(C(=O)c3ccc(Cl)cc3Cl)oc2c1 [Lirimilast] + CC[C@H](NC(=O)[C@H](C)NC)C(=O)N1C[C@@H](O)C[C@H]1Cc1c(-c2[nH]c3cc(F)ccc3c2C[C@@H]2C[C@H](O)CN2C(=O)[C@H](CC)NC(=O)[C@H](C)NC)[nH]c2cc(F)ccc12 [Birinapant] | -20.9 |  |
| COc1cc(OC)cc(-c2ccc3ncc4ccc(=O)n(-c5ccc(N6CCNCC6)c(C(F)(F)F)c5)c4c3c2)c1 + CC[C@H](NC(=O)[C@H](C)NC)C(=O)N1C[C@@H](O)C[C@H]1Cc1c(-c2[nH]c3cc(F)ccc3c2C[C@@H]2C[C@H](O)CN2C(=O)[C@H](CC)NC(=O)[C@H](C)NC)[nH]c2cc(F)ccc12 [Birinapant] | 160 |  |
| CN1CCC(COc2cnc(-c3cccc(Cn4nc(-c5cccc(C#N)c5)ccc4=O)c3)nc2)CC1 + CC[C@H](NC(=O)[C@H](C)NC)C(=O)N1C[C@@H](O)C[C@H]1Cc1c(-c2[nH]c3cc(F)ccc3c2C[C@@H]2C[C@H](O)CN2C(=O)[C@H](CC)NC(=O)[C@H](C)NC)[nH]c2cc(F)ccc12 [Birinapant] | 19.6 |  |
| CCC(=O)N1CCN(c2ccc(-n3c(=O)ccc4cnc5ccc(-c6cnc7ccccc7c6)cc5c43)cc2C(F)(F)F)CC1 [Torin-1] + CC[C@H](NC(=O)[C@H](C)NC)C(=O)N1C[C@@H](O)C[C@H]1Cc1c(-c2[nH]c3cc(F)ccc3c2C[C@@H]2C[C@H](O)CN2C(=O)[C@H](CC)NC(=O)[C@H](C)NC)[nH]c2cc(F)ccc12 [Birinapant] | -195 |  |
| Cn1cc(-c2ccc3nnc(Sc4ccc5ncccc5c4)n3n2)cn1 + CC[C@H](NC(=O)[C@H](C)NC)C(=O)N1C[C@@H](O)C[C@H]1Cc1c(-c2[nH]c3cc(F)ccc3c2C[C@@H]2C[C@H](O)CN2C(=O)[C@H](CC)NC(=O)[C@H](C)NC)[nH]c2cc(F)ccc12 [Birinapant] | 117 |  |
| CN1CCCN(C(=O)c2cccc(-c3ccc(/C=C4/C(=O)Nc5ccc(Cl)cc54)o3)c2)CC1 + CC[C@H](NC(=O)[C@H](C)NC)C(=O)N1C[C@@H](O)C[C@H]1Cc1c(-c2[nH]c3cc(F)ccc3c2C[C@@H]2C[C@H](O)CN2C(=O)[C@H](CC)NC(=O)[C@H](C)NC)[nH]c2cc(F)ccc12 [Birinapant] | 92.9 | -1060 |
| CCC1=C[C@@H]2CN(C1)Cc1c([nH]c3ccccc13)[C@@](C(=O)OC)(c1cc3c(cc1OC)N(C)[C@H]1[C@@](O)(C(=O)OC)[C@H](OC(C)=O)[C@]4(CC)C=CCN5CC[C@]31[C@@H]54)C2 [Vinorelbine] + CC[C@H](NC(=O)[C@H](C)NC)C(=O)N1C[C@@H](O)C[C@H]1Cc1c(-c2[nH]c3cc(F)ccc3c2C[C@@H]2C[C@H](O)CN2C(=O)[C@H](CC)NC(=O)[C@H](C)NC)[nH]c2cc(F)ccc12 [Birinapant] | 91.9 |  |
| COc1cc2c(Nc3ccc(Cl)c(Cl)c3F)ncnc2cc1OC[C@@H]1C[C@@H]2CN(C)C[C@@H]2C1 + CC[C@H](NC(=O)[C@H](C)NC)C(=O)N1C[C@@H](O)C[C@H]1Cc1c(-c2[nH]c3cc(F)ccc3c2C[C@@H]2C[C@H](O)CN2C(=O)[C@H](CC)NC(=O)[C@H](C)NC)[nH]c2cc(F)ccc12 [Birinapant] | -5.11 |  |
| Nc1ccc(-c2ccc3ncc4ccc(=O)n(-c5cccc(C(F)(F)F)c5)c4c3c2)cn1 [Torin-2] + CC[C@H](NC(=O)[C@H](C)NC)C(=O)N1C[C@@H](O)C[C@H]1Cc1c(-c2[nH]c3cc(F)ccc3c2C[C@@H]2C[C@H](O)CN2C(=O)[C@H](CC)NC(=O)[C@H](C)NC)[nH]c2cc(F)ccc12 [Birinapant] | -80.4 | -999 |
| Cc1[nH]c(/C=C2\C(=O)Nc3ccc(S(=O)(=O)N(C)c4cccc(Cl)c4)cc32)c(C)c1C(=O)N1CCN(C)CC1 + CC[C@H](NC(=O)[C@H](C)NC)C(=O)N1C[C@@H](O)C[C@H]1Cc1c(-c2[nH]c3cc(F)ccc3c2C[C@@H]2C[C@H](O)CN2C(=O)[C@H](CC)NC(=O)[C@H](C)NC)[nH]c2cc(F)ccc12 [Birinapant] | -71.9 |  |
| CNc1nccc(-c2cccnc2Oc2cc(C(=O)Nc3cccc(C(F)(F)F)c3)ccc2C)n1 + CC[C@H](NC(=O)[C@H](C)NC)C(=O)N1C[C@@H](O)C[C@H]1Cc1c(-c2[nH]c3cc(F)ccc3c2C[C@@H]2C[C@H](O)CN2C(=O)[C@H](CC)NC(=O)[C@H](C)NC)[nH]c2cc(F)ccc12 [Birinapant] | 73.8 |  |
| CCC(C)SSc1ncc[nH]1 (configuration not stated) + CC[C@H](NC(=O)[C@H](C)NC)C(=O)N1C[C@@H](O)C[C@H]1Cc1c(-c2[nH]c3cc(F)ccc3c2C[C@@H]2C[C@H](O)CN2C(=O)[C@H](CC)NC(=O)[C@H](C)NC)[nH]c2cc(F)ccc12 [Birinapant] | 79.6 |  |
| CCOC(=O)[C@@H](N)CCC(=O)N[C@@H](CSCc1ccccc1)C(=O)N[C@@H](C(=O)OCC)c1ccccc1 [Ezatiostat] + CC[C@H](NC(=O)[C@H](C)NC)C(=O)N1C[C@@H](O)C[C@H]1Cc1c(-c2[nH]c3cc(F)ccc3c2C[C@@H]2C[C@H](O)CN2C(=O)[C@H](CC)NC(=O)[C@H](C)NC)[nH]c2cc(F)ccc12 [Birinapant] | 49.2 |  |
| CC(=O)[C@]1(O)Cc2c(O)c3c(c(O)c2[C@@H](O[C@H]2C[C@H](N)[C@H](O)[C@H](C)O2)C1)C(=O)c1ccccc1C3=O [Idarubicin hydrochloride] + CC[C@H](NC(=O)[C@H](C)NC)C(=O)N1C[C@@H](O)C[C@H]1Cc1c(-c2[nH]c3cc(F)ccc3c2C[C@@H]2C[C@H](O)CN2C(=O)[C@H](CC)NC(=O)[C@H](C)NC)[nH]c2cc(F)ccc12 [Birinapant] | -126 | -1080 |
| COc1ccc(OC)c(-c2nnc3ccc(-c4ccc(OC)c(O[C@@H]5CCOC5)c4)nn23)c1 + CC[C@H](NC(=O)[C@H](C)NC)C(=O)N1C[C@@H](O)C[C@H]1Cc1c(-c2[nH]c3cc(F)ccc3c2C[C@@H]2C[C@H](O)CN2C(=O)[C@H](CC)NC(=O)[C@H](C)NC)[nH]c2cc(F)ccc12 [Birinapant] | -150 |  |
| COc1cccc2c1C(=O)c1c(O)c3c(c(O)c1C2=O)C[C@@](O)(C(=O)CO)C[C@@H]3O[C@H]1C[C@H](N)[C@H](O[C@@H]2CCCCO2)[C@H](C)O1 [Pirarubicin] + CC[C@H](NC(=O)[C@H](C)NC)C(=O)N1C[C@@H](O)C[C@H]1Cc1c(-c2[nH]c3cc(F)ccc3c2C[C@@H]2C[C@H](O)CN2C(=O)[C@H](CC)NC(=O)[C@H](C)NC)[nH]c2cc(F)ccc12 [Birinapant] | -150 |  |
| COc1cccc2c1C(=O)c1c(O)c3c(c(O)c1C2=O)C[C@@](O)(C(C)=O)C[C@@H]3O[C@H]1C[C@H](N)[C@H](O)[C@H](C)O1 [Daunorubicin] + CC[C@H](NC(=O)[C@H](C)NC)C(=O)N1C[C@@H](O)C[C@H]1Cc1c(-c2[nH]c3cc(F)ccc3c2C[C@@H]2C[C@H](O)CN2C(=O)[C@H](CC)NC(=O)[C@H](C)NC)[nH]c2cc(F)ccc12 [Birinapant] | -171 |  |
| Nc1cc(C(F)(F)F)c(-c2cc(N3CCOCC3)nc(N3CCOCC3)n2)cn1 + CC[C@H](NC(=O)[C@H](C)NC)C(=O)N1C[C@@H](O)C[C@H]1Cc1c(-c2[nH]c3cc(F)ccc3c2C[C@@H]2C[C@H](O)CN2C(=O)[C@H](CC)NC(=O)[C@H](C)NC)[nH]c2cc(F)ccc12 [Birinapant] | 242 |  |
| NC(=O)c1cccc(-c2cccc(OC(=O)NC3CCCCC3)c2)c1 + CC[C@H](NC(=O)[C@H](C)NC)C(=O)N1C[C@@H](O)C[C@H]1Cc1c(-c2[nH]c3cc(F)ccc3c2C[C@@H]2C[C@H](O)CN2C(=O)[C@H](CC)NC(=O)[C@H](C)NC)[nH]c2cc(F)ccc12 [Birinapant] | 46.3 |  |
